According to PubChem BioAssay AID2314 (National Center for Advancing Translational Sciences (NCATS), 2010):
About 37,000 (12%) of roughly 300,000 compounds were called active. Rule as the data show it: active = max response mostly above about 13% (no sharp cut-off); inactive = mostly below about 14%. The list comes from a sample in which actives are over-represented; it also holds similar structures and randomly drawn compounds.

Assay: Cycloheximide Counterscreen for Small Molecule Inhibitors of Shiga Toxin; also: read at 38.3 µM for the half of the compounds with a filed dose; 0% is about no effect
Conditions: cell reporter, cycloheximide protein synthesis inhibition counterscreen; active compounds read high

| SMILES | max response |
| --- | --- |
| Cc1ccc(-n2c(SCC(=O)NCCC3=CCCCC3)nc3n[nH]c(C)c3c2=N)cc1Cl | -7.25% (inactive) |
| CCCn1c(CCNc2nc(-c3ccc(OC)cc3)cs2)nc2ccccc21 | 6.09% (active) |
| CC(=O)Nc1ccc(C(=O)N(C2=NC(C)CS2)c2ccc(Cl)cc2)cc1 (stereo unspecified) | 28.7% (active) |
| CN1C=CC=C/C1=C1\SC(=S)N(Cc2ccccc2)C1=O | 3.74% (inactive) |
| Cc1cc(C(=O)N/N=C/c2ccccc2[N+](=O)[O-])c(C)o1 | 35% (active) |
| COc1ccc(CNC(=O)[C@H](Cc2c[nH]c3ccccc23)NC(C)=O)cc1OC | -3.86% (inactive) |
| Cc1cc(Cl)ccc1C(=O)C1CCCN(C(=O)CCN2CCCO2)C1 (stereo unspecified) | -2.88% (inactive) |
| Cc1ccc(NC(=S)NC2CCCC2)cc1 | 26.6% (active) |
| COCc1cc(=O)n2[nH]c(C)c(-c3ccccc3)c2n1 | 1.24% (inactive) |
| CC(C)=CCN1CCN(Cc2ccc(Oc3ncccn3)cc2)CC1CCO (stereo unspecified) | -1.38% (inactive) |
| CN(C)CCCNC(=S)N1CCN(c2nc(-c3ccccc3)cs2)CC1 | -1.66% (inactive) |
| O=C(COc1ccc(Cl)cc1)Nc1ccc2oc(=O)ccc2c1 | -3.63% (inactive) |
| O=C(O)CSCc1nc2ccccc2s1 | 27.6% (active) |
| CN(Cc1ccccc1)C(=O)CSc1nc2ccccc2[nH]1 | 39.7% (active) |
| COc1ccc(C(=O)N2CCc3cc(OC)c(OC)cc3C2c2cccc([N+](=O)[O-])c2)cc1 (stereo unspecified) | 0.684% (inactive) |
| CCOc1ccc2c(c1)C(c1ccc(C)cc1)=NNC(c1ccc(C)cc1)=N2 | 54.8% (active) |
| COc1ccc(S(=O)(=O)N(C)CC(=O)N2CCCC2)cc1 | -3.08% (inactive) |
| Cc1ccc(Cn2ncc3c4sc(C)cc4n(C)c3c2=O)c(C)c1 | 5.87% (inactive) |
| O=C1CC(c2cccc(Cl)c2)CC(O)=C1C=Nc1ccccc1 (stereo unspecified) | -1.34% (inactive) |
| CCn1c(SCC(=O)Nc2nccs2)nnc1-c1ccco1 | -4.57% (inactive) |
| Cc1[nH]n(-c2ccc([N+](=O)[O-])cc2)c(=O)c1C=NCCN1CCN(C(=O)c2ccccc2F)CC1 | -3.41% (inactive) |

| SMILES | max response |
| --- | --- |
| Cn1c(SCC(=O)C(C)(C)C)nnc1-c1ccccn1 | 18.9% (inactive) |
| CC(C)C(C(=O)NCc1ccco1)N(CC1CCCO1)C(=O)CNS(=O)(=O)c1ccc(F)cc1 (stereo unspecified) | -6.69% (inactive) |
| Nc1nonc1-n1nnc(C(=O)N/N=C/c2cc(Br)ccc2O)c1CSC1=NCCS1 | -2.34% (inactive) |
| C=CCNC(=O)c1ccc2c3n(nc2c1)-c1ccc(C)cc1CO3 | 34.5% (active) |
| COC(=O)/C(=C\Nc1ccccc1)NC(=O)c1ccc(Cl)cc1Cl | 16.3% (inactive) |
| CCOC(=O)c1ccc(NC(=O)CNC(=O)c2ccco2)cc1 | -0.716% (inactive) |
| COC(=O)c1ccccc1SC1CC(=O)N(c2cccc(C)c2)C1=O (stereo unspecified) | -2.47% (inactive) |
| Cc1ccc(-c2nc(SCC(=O)Nc3ccccc3OC(F)F)c3c(C)c(C(=O)O)sc3n2)cc1 | -2.74% (inactive) |
| COc1ccc(-c2onc3ccc(C(C)=O)cc23)cc1 | 2.44% (inactive) |
| COc1cc(C(=O)OC2CCOC2=O)c([N+](=O)[O-])cc1OC (stereo unspecified) | -5.93% (inactive) |
| COc1ccccc1OCc1ccc(C(=O)NC(C)c2ccccc2)o1 (stereo unspecified) | -0.796% (inactive) |
| C=CCN(C(=O)Nc1ccc2oc(C)nc2c1)c1ccccc1 | 44.6% (active) |
| O=[N+]([O-])c1ccc(N=Cc2c(O)ccc3ccccc23)cc1 | -1.91% (inactive) |
| CSc1ncccc1C(=O)Nc1nc2ccc(F)cc2s1 | 53.4% (active) |
| C[C@H]1CCC(=O)N([C@H](CSc2ccccc2)Cc2ccccc2)CC1 | 6.38% (inactive) |
| c1coc(CNc2ncnc3ccccc23)c1 | -1.39% (inactive) |
| CN1C(=O)/C(=C\c2ccc(-c3ccccc3)o2)SC1=S | 9.37% (active) |
| COc1cc(NC(=O)c2cccnc2SC)cc(OC)c1 | -1.86% (inactive) |
| Cc1ccc2c(c1)N(CC(=O)N1CCC(C)CC1)C(=O)c1cccnc1O2 | -1.05% (inactive) |
| Cc1ccc(S(=O)(=O)N2CCN(C(=O)N3CCOCC3)CC2)c(C)c1 | -0.587% (inactive) |
| COc1ccc(S(=O)(=O)/N=C2\C=C(NS(=O)(=O)c3ccccc3)C(=O)c3ccccc32)cc1 | 13.7% (inactive) |

| SMILES | max response |
| --- | --- |
| CC(CN1CCC(n2nccc2NC(=O)C2CCCC2)CC1)c1ccccc1 (stereo unspecified) | -1.46% (inactive) |
| CS(=O)(=O)N(CC(=O)N1CCN(c2cccc(Cl)c2)CC1)c1ccccc1 | -1.4% (inactive) |
| CN1CCNC(=O)C1CC(=O)NCCC1=CCCCC1 (stereo unspecified) | 6.87% (inactive) |
| COC(=O)CSc1ncnc2c1cnn2-c1ccc(C)cc1C | -8.2% (inactive) |
| Cc1c(CNCCc2ccccc2)c(C(=O)O)c(C)n1-c1ccccc1 | 12.6% (active) |
| COc1ccccc1CN1CCN(Cc2cc(OC)c(OC)cc2OC)CC1 | 3.57% (inactive) |
| COc1ccc(/C=N/S(=O)(=O)c2ccccc2)cc1OC | -3.6% (inactive) |
| CCNS(=O)(=O)c1ccc(NC(=O)Nc2cccc(OC)c2)cc1 | 10.4% (inactive) |
| O=C(COC(=O)CSc1nnc(-c2ccc(Cl)cc2)o1)Nc1cc(Cl)cc(Cl)c1 | -1.68% (inactive) |
| Cc1cnc(CN(C)C(=O)C2CCC(=O)N(CCc3cccc(F)c3)C2)[nH]1 (stereo unspecified) | -1.18% (inactive) |
| COc1ccccc1-n1ccnc1SCC(=O)NC(C)(C)C | -1.32% (inactive) |
| COc1cc(C(C)=O)ccc1OC(=O)CN1C(=O)c2ccccc2C1=O | -2.6% (inactive) |
| Cc1ccsc1C1C(C#N)=C(N)OC2=C1C(=O)CC(C)C2 (stereo unspecified) | -3.34% (inactive) |
| CCCCC[C@H]1CN(C2CCCCC2)C(=O)[C@@H]1CC(=O)NCc1ccc(OC)cc1 | -1.9% (inactive) |
| CCn1c(COc2ccccc2)nnc1SCC(=O)Nc1ccc2c(c1)OCCO2 | 8.26% (inactive) |
| CCOCCCNc1c(CC)c(C)c(C#N)c2nc3ccccc3n12 | -2.64% (inactive) |
| O=C(Oc1ccc(Br)cc1)c1cccnc1 | 7.39% (inactive) |
| Cc1c(NC(=S)NCc2ccc(F)cc2)cccc1[N+](=O)[O-] | -2.87% (inactive) |
| CCCC(=O)N1c2ccc(-c3csc(N)n3)cc2CC1C (stereo unspecified) | 82.4% (active) |
